Screening results: PubChem, National Center for Advancing Translational Sciences (NCATS)
Hits are enriched below; roughly 3.7% of the tested compounds scored in any of these assays.
ATXN2 expr inh: Primary qHTS for Inhibitors of ATXN expression; AID 1745845, 2022; 0.72% of 360,000 active; HEK-293 ATXN2-luciferase reporter, luminescence, 24 h; Potency, µM (series often up to 57 µM), for the others: top-dose activity change, negative = inhibition, most hits filed as inhibitors; further: on the % scale 0 is the no-effect control and ±100 the full control effect; nearly all actives have a fitted effect of over 55% in size
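qHTS (up to 57 uM final) was run with 24 h compound exposure of reporter cells at 37 °C. Each well was multiplexed: SteadyGlo luminescence measured ATXN2-luciferase expression after a fluorogenic Gly-Phe-AFC viability readout (25 uM final).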
ATXN viability: Viability Counterscreen for Primary qHTS for Inhibitors of ATXN expression. Potency, µM (titrated, usually from 56.7 µM), hits mostly cytotoxic. 0.49% of 400,000 active. AID 651635, 2014. S2 cells (HEK-293 line with an ATXN2-luciferase reporter) viability, CellTiter-Fluor protease fluorescence, 24 h; further: nearly all actives have a fitted effect of over 40% in size
HepG2 tox: qHTS for Inhibitors of TGF-b: Cytotox Counterscreen; 0.76% of 410,000 active; Potency, µM (series often up to 46.1 µM), for the others: top-dose activity change, negative = cytotoxicity, hits mostly cytotoxic; AID 588856, 2011; HepG2 CAGA-GFP viability, ATP luminescence, 18 h
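CellTiter-Glo luminescence gave cytotoxicity after 18 hours at 37 degrees C. The cells were HepG2 CAGA-GFP in 1% FBS DMEM, stimulated with 500 pg/mL TGF-beta after compound addition. %Activity was normalised to no-cell wells (complete cell-killing) and DMSO (no toxicity), and curves were fitted and classified.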
GLP1R ag: qHTS of GLP-1 Receptor Agonists; 0.007% of 380,000 active; AID 624172, 2012; HEK293 GLP-1R CRE-luciferase, luminescence, 4-6 h; cells express a hypersensitive GLP-1R form; Glucagon-like peptide 1 receptor (Homo sapiens), P43220; Potency, µM (top dose mostly 45.6 µM), for the others: at the top dose activation, usual class: activators; further: % of control where 0% means no effect
Target sequence (P43220 whole entry, looked up): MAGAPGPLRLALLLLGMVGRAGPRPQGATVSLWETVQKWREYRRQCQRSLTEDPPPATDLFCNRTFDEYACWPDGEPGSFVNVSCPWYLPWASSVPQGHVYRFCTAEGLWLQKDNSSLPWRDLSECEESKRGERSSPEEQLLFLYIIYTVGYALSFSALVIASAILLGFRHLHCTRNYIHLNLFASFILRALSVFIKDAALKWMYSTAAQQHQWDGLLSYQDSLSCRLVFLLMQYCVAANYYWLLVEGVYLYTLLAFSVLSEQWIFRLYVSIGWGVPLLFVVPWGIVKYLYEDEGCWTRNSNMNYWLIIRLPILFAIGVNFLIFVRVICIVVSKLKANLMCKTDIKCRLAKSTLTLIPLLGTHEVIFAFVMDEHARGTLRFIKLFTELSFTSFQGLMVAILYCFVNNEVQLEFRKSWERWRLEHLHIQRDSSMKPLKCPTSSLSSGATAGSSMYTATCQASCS
GLP1R inv ag: qHTS of GLP-1 Receptor Inverse Agonists (Inhibition Mode) | Glucagon-like peptide 1 receptor (Homo sapiens), P43220 | Potency, µM (highest dose often 38.3 µM), inactives show top-dose activity change, negative = inhibition, most hits filed as inhibitors | HEK293 GLP-1R CRE-luciferase, luminescence, 24 h; GLP-1R form is constitutively active | 1.6% of 410,000 active; further: on the % scale 0 is the no-effect control and ±100 the full control effect; nearly all actives have a fitted effect of over 55% in size
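Inverse agonism was detected as reduced cAMP-driven luciferase luminescence after 24 h compound treatment. The cells were HEK293 clones expressing constitutively active human GLP-1R with the reporter. Reporter-only and GPR119 cell lines served as counterscreen controls.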
TGFb SMAD3 inh: qHTS for Inhibitors of TGF-b. Potency, µM (series often up to 46.1 µM), for inactives: at the highest dose activity, negative = inhibition, actives largely listed as inhibitors. HepG2 CAGA-GFP TGF-b/SMAD3 reporter, GFP fluorescence, 18 h; TGF-beta stimulated, 500 pg/mL final. 1.2% of 410,000 active; further: on the % scale 0 is the no-effect control and ±100 the full control effect; nearly all actives have a fitted effect of over 65% in size
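HEPG2 CAGA-GFP reporter cells (1000/well, DMEM with 1% FBS) received compounds, then recombinant TGF-beta at 500 pg/mL final for 18 hours at 37 degrees C. Per-cell GFP summed per well was normalised to unstimulated and stimulated DMSO controls before curve fitting.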
* marks the source's active call; other numbers are inactive results; i = inactive; ? = inconclusive; nt = not tested or not shown; [ ] = dose if it differs, or a comment. The call rests on the fitted dose curve; in most records, active means well fitted curve in the direction sought with a large enough effect; inconclusive means small, poorly fitted or top-dose-only effect, or another doubt; inactive means no such curve, though single readings can be large; an effect the other way counts as inactive or inconclusive. Potency means the concentration at half of the fitted maximal effect.

SMILES	ATXN2 expr inh	ATXN viability	HepG2 tox	GLP1R ag	GLP1R inv ag	TGFb SMAD3 inh
COc1ccccc1-c1nc2c(c(SCC(=O)Nc3ccccc3F)n1)Cc1c(CO)cnc(C)c1O2	nt	nt	-8.2%	nt	-1.2%	-7.7%
O=C(CSc1nc(-c2ccc(F)cc2)[nH]c1-c1ccc(F)cc1)Nc1ccc2c(c1)OCO2	?	?	-68.6%	nt	?	7.08µM*
CCCOC1CCCN(C(=O)c2ccc(OC3CCN(C(=O)COC)CC3)cc2)C1 (stereo not given)	10.3%	i	0.0%	-5.6%	11.2µM*	9.5%
O=[N+]([O-])c1ccc(C=C2c3ccccc3-c3ccccc32)cc1	nt	nt	-61.9%	nt	nt	?
CC(C)(C)c1ccc(C(=O)Nc2nc3nc(-c4ccccc4)cc(=O)n3[nH]2)cc1	nt	nt	-17.6%	nt	-18.9%	-0.5%
COc1ccccc1Nc1c2c(nc3ccc(NC(=O)c4cccc(OC)c4OC)cc13)CCCC2	nt	nt	-56.6%	nt	?	?
CN=C(Nc1ccc(Br)cc1)SC1CC(=O)N(c2ccc(OC)cc2)C1=O (stereo not given)	-34.2%	i	-27.9%	12.4%	11.2µM*	?
COc1cccc(NC(=O)N2CCN3CCCCC3C2)c1 (stereo not given)	9.1%	i	-21.7%	nt	-25.0%	-6.7%
CCOC(=O)Cn1c(=O)oc2cc(S(=O)(=O)N3CCN(c4ccc(Cl)cc4)CC3)ccc21	-8.6%	i	-10.6%	nt	?	?
COC(=O)C1=C[C@@H](C(=O)OC)[C@@H]2C3=C(C(=O)[C@@]2(C)NC(=O)c2ccccc2)[C@H](C)[C@@H]2C(=O)N(Cc4ccccc4)C(=O)[C@@H]2[C@@H]3C1	nt	nt	-1.9%	nt	nt	-8.0%
CCCCN(CCCC)c1ncnc2c1cnn2-c1cccc(C)c1	8.3%	i	-15.0%	nt	?	-3.7%
Cc1ccccc1-n1c(C)nnc1SCC(=O)NC1CCCc2ccccc21 (stereo not given)	19.7%	i	-21.2%	4.5%	-7.9%	-6.0%
CC(C)(C)c1ccc(C(=O)CC(Sc2ccc(Cl)cc2)C(=O)O)cc1 (stereo not given)	?	nt	15.8µM*	1.4%	?	?
O=C(CCS(=O)(=O)c1nc(-c2cccs2)cc(C(F)(F)F)n1)Nc1cc(Br)ccc1O	nt	nt	6.31µM*	nt	?	2.51µM*
COc1ccc([N+](=O)[O-])c(S(=O)(=O)c2ccc(Cl)cc2)n1	?	nt	0.631µM*	-8.7%	?	1.78µM*
Cc1ccc(-n2ncc(C(=O)NCCN3CCC(Cc4ccccc4)CC3)c2C2CCN(C(=O)OC(C)(C)C)CC2)cc1	nt	nt	12.6µM*	nt	10µM*	?
O=C(CCCSc1nnc(-c2cccs2)n1CC1CCCO1)c1ccccc1 (stereo not given)	12.5%	i	-16.1%	0.0%	7.94µM*	13.5%
CCOC(=O)C1CCN(C2=C(NS(=O)(=O)c3ccc(Br)cc3)C(=O)c3ccccc3C2=O)CC1	nt	17.8µM*	-100.9%	-2.3%	?	17.8µM*
Cc1sc2nc3c4ccccc4c(NCc4ccco4)nn3c(=O)c2c1C	71.2%	i	-9.2%	0.3%	145.8%	1.7%
O=C(Oc1cccc2cccnc12)c1cccc([N+](=O)[O-])c1	4.9%	i	-12.0%	0.3%	?	-16.4%
COc1cc(OC)c(NC(=O)c2c(N3CCCC3=O)c3cc(C)ccc3n2C)cc1Cl	0.6%	?	-0.5%	nt	11.8%	5.4%
COc1ccc(CNc2nc(Cl)nc3nc[nH]c23)cc1	nt	nt	1.2%	nt	nt	31.2%
CCOC(=O)c1ccccc1OCc1cc(C2Nc3ccccc3C(=O)N2c2cccc3ccccc23)ccc1OC (stereo not given)	nt	nt	3.0%	nt	nt	2.0%
O=C(NCCc1cnc[nH]1)Nc1cccc(C(F)(F)F)c1	nt	i	2.3%	6.1%	-9.1%	5.0%
Cc1nc2c(-c3ccccc3)c(C)[nH]n2c(=O)c1Cc1ccc(Br)cc1	nt	nt	-46.4%	nt	?	2.51µM*
SMILES	ATXN2 expr inh	ATXN viability	HepG2 tox	GLP1R ag	GLP1R inv ag	TGFb SMAD3 inh
CC(=O)OC1C(C)OC(Oc2c(-c3ccc(O)cc3)oc3cc(O)cc(O)c3c2=O)C(O)C1OC(C)=O (stereo not given)	0.8%	nt	nt	nt	nt	nt
COc1ccc(NC(=O)/C(Cl)=C(/Cl)S(=O)Cc2ccc(Cl)cc2)cn1 (stereo not given)	2.51µM*	2.82µM*	2.51µM*	0.2%	?	2.24µM*
CC1CCN(Cc2c(C(=O)N/N=C/c3ccccc3O)nnn2-c2nonc2N)CC1	3.16µM*	i	-11.9%	7.8%	?	-25.6%
CN1CCN(c2ccc(NC(=O)COc3cccc4ccccc34)cc2)CC1	-15.8%	i	-38.1%	14.0%	10µM*	-25.0%
COc1ccc(-c2cc(NC=O)c3ncc(-c4cccc(C(C)=O)c4)n3c2)cc1	-13.5%	?	-0.9%	?	?	?
Cc1c(C(=O)Nc2nccs2)sc2nc(-c3cccs3)cc(C(F)(F)F)c12	25.1µM*	?	-36.8%	-12.3%	-8.8%	-1.2%
O=C(CCNC(=O)Cn1cnc2ccccc2c1=O)NCC1CCCO1 (stereo not given)	0.5%	nt	0.2%	-8.6%	3.7%[0.307 µM]	-12.3%
O=C(NCCCCc1ccccc1)c1cccc(NC(=O)c2ccccc2)c1	-11.4%	i	-25.7%	-0.3%	10µM*	-9.2%
CC1(c2ccc(O)cc2)NC(=O)N(c2ccccc2)N1 (stereo not given)	nt	i	6.9%	3.3%	3.16µM*	-23.9%
C=CCn1c(Cc2cccs2)nnc1SCC(=O)c1ccc2ccccc2c1	-3.5%	i	-31.8%	-0.6%	-15.2%	-14.7%
Cc1ccc2cc(CNCc3cccc4ccccc34)c(N3CCC(O)CC3)nc2c1	nt	i	nt	nt	nt	nt
COc1cccc(-c2cc(NC=O)c3ncc(-c4ccc(C(C)=O)cc4)n3c2)c1	?	i	1.8%	?	?	17.8µM*
COc1ccc(CNC(=O)Cc2c(C)c3c(cc(C)c4c(C)c(C)oc43)oc2=O)cc1	nt	nt	-12.8%	nt	3.5%	0.1%
COc1ccc(-n2cc(C(=O)NCCc3cc(OC)ccc3OC)c3ccccc3c2=O)cc1	nt	nt	-16.5%	nt	-17.2%	?
O=C(COc1ccc2ccccc2c1)NC1CC(=O)N(c2cccc(F)c2)C1 (stereo not given)	nt	nt	-9.4%	nt	3.2%	?
COc1ccc(N(Cc2cccs2)C(=O)Nc2cccc(Cl)c2)cc1	nt	nt	-19.6%	nt	10µM*	?
COc1cc([C@H]2c3[nH]c4ccccc4c3C[C@H]3C(=O)N4[C@@H](c5cc(OC)c(OC)c(OC)c5)c5[nH]c6ccccc6c5C[C@H]4C(=O)N23)cc(OC)c1OC	?	15.8µM*	14.1µM*	-2.7%	10µM*	?
COc1cc(=O)n2c(c1C(=O)N(C)Cc1cscn1)CCN(C(=O)c1ccc(C)c(C)c1)CC2	nt	i	nt	nt	nt	nt
Cc1nn(Cc2ccc(Cl)cc2)c(C)c1NC(=O)CSc1nc2c(c(C(F)(F)F)n1)CCc1ccccc1-2	?	?	0.631µM*	6.2%	?	-23.3%
c1csc(CN2CCOCC2)c1	-0.5%	i	-7.9%	4.6%	0.0%	1.7%
